# Shown is part of a subset that was picked to be rich in the strongest signals.
# Assays:
# Test in all cases: glycan array binding signal (z-score within array); higher = stronger binding
# Settings in all cases: glycan notation: IUPAC condensed, linker removed
# [1] = system: Fuc(a1-2)[Gal(a1-3)]Gal(b1-4)[Fuc(a1-3)]GlcNAc
# Summary of the method: (§1)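 From the Consortium for Functional Glycomics database, 3228 arrays were curated, keeping only those whose protein sequence was available. Binding is given as a within-array Z-score averaged across arrays sharing a protein sequence and across linkers. Negative Z-scores can be read as non-binding.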
# [2] = system: Fuc(a1-2)[GalNAc(a1-3)]Gal(b1-3)GalNAc(a1-3)[Fuc(a1-2)]Gal(b1-4)GlcNAc
# Summary of the method: as §1
# [3] = system: Fuc(a1-2)[GalNAc(a1-3)]Gal(b1-4)GlcNAc(b1-2)Man(a1-3)[Fuc(a1-2)[GalNAc(a1-3)]Gal(b1-4)GlcNAc(b1-2)Man(a1-6)]Man(b1-4)GlcNAc(b1-4)[Fuc(a1-6)]GlcNAc
# Summary of the method: as §1
# [4] = system: Fuc(a1-2)[GalNAc(a1-3)]Gal(b1-4)GlcNAc(b1-6)GalNAc
# Summary of the method: as §1
# [5] = system: Fuc(a1-2)[GalNAc(a1-3)]Gal(b1-4)[Fuc(a1-3)]GlcNAc(b1-3)GalNAc
# Summary of the method: as §1
# [6] = system: Fuc(a1-2)[GalNAc(b1-3)]Gal
# Summary of the method: as §1
# [7] = system: Fuc(a1-2)[Gal(a1-3)]Gal(b1-4)[Fuc(a1-3)]Glc
# Summary of the method: as §1
# [8] = system: Fuc(a1-2)[GalNAc(a1-3)]Gal(b1-4)GlcNAc
# Summary of the method: as §1
# [9] = system: Fuc(a1-2)[GalNAc(a1-4)]Gal(b1-4)GlcNAc
# Summary of the method: as §1
# [10] = system: Fuc(a1-2)[Gal(a1-4)]Gal(b1-4)GlcNAc
# Summary of the method: as §1
# [11] = system: Fuc(a1-2)[GalNAc(a1-3)]Gal(b1-3)GalNAc(b1-3)Gal(a1-4)Gal(b1-4)Glc
# Summary of the method: as §1
# [12] = system: Fuc(a1-2)[GalNAc(a1-3)]Gal(b1-4)GlcNAc(b1-3)Gal(b1-4)GlcNAc
# Summary of the method: as §1
# [13] = system: Fuc(a1-2)[GalNAc(a1-3)]Gal(b1-3)GlcNAc(b1-2)Man(a1-3)[Fuc(a1-2)[GalNAc(a1-3)]Gal(b1-3)GlcNAc(b1-2)Man(a1-6)]Man(b1-4)GlcNAc(b1-4)GlcNAc
# Summary of the method: as §1
# [14] = system: Fuc(a1-2)[GalNAc(a1-3)]Gal(b1-4)GlcNAc(b1-3)GalNAc
# Summary of the method: as §1
# [15] = system: Fuc(a1-2)[GalNAc(a1-3)]Gal(b1-3)GlcNAc
# Summary of the method: as §1
# [16] = system: Fuc(a1-2)[GalNAc(a1-3)]Gal
# Summary of the method: as §1
# [17] = system: Fuc(a1-2)[GalNAc(a1-3)]Gal(b1-4)GlcNAc(b1-2)Man(a1-3)[Fuc(a1-2)[GalNAc(a1-3)]Gal(b1-4)GlcNAc(b1-2)Man(a1-6)]Man(b1-4)GlcNAc(b1-4)GlcNAc
# Summary of the method: as §1
# Fuc(a1-3)GlcNAc = system: Fuc(a1-3)GlcNAc
# Summary of the method: as §1
substance,measurement,setting,value
AgI/IIC123-GFP (Streptococcus mutans),glycan array binding signal (z-score),[1],-0.047
same,glycan array binding signal (z-score),[2],-0.259
same,glycan array binding signal (z-score),[3],-0.549
same,glycan array binding signal (z-score),[4],2.18
same,glycan array binding signal (z-score),[5],4.84
"SiiE (Salmonella typhimurium), A0A0H3NVH0",glycan array binding signal (z-score),[1],-0.019
same,glycan array binding signal (z-score),[6],1
AgI/II Vhelical-GFP (Streptococcus mutans),glycan array binding signal (z-score),[7],-0.293
same,glycan array binding signal (z-score),[3],-0.212
same,glycan array binding signal (z-score),[8],-0.146
same,glycan array binding signal (z-score),[5],2.49
same,glycan array binding signal (z-score),[9],2.31
Epa22,glycan array binding signal (z-score),[7],-0.341
same,glycan array binding signal (z-score),[10],1.84
same,glycan array binding signal (z-score),[11],-0.54
same,glycan array binding signal (z-score),[12],0.068
LcI (Legionella pneumophila),glycan array binding signal (z-score),[13],-0.301
same,glycan array binding signal (z-score),[14],0.164
same,glycan array binding signal (z-score),[4],2.06
"GspB (Streptococcus gordonii), Q939N5",glycan array binding signal (z-score),[15],0.192
same,glycan array binding signal (z-score),[16],-0.616
Actinohivin (Actinomycete K97),glycan array binding signal (z-score),[17],-0.143
"SpGH101 (Streptococcus pneumoniae), Q8DR60",glycan array binding signal (z-score),[9],-0.12
"BambL (Burhholderia ambifaria), Q0B4G1",glycan array binding signal (z-score),Fuc(a1-3)GlcNAc,7.79
